Screening data: PubChem, National Center for Advancing Translational Sciences (NCATS)
The full list was thinned out, with hits kept by preference.
Glioma ERSR ind = qHTS for Inducers of the Endoplasmic Reticulum Stress Response (ERSR) in Human Glioma: qHTS; U87-MG GRP78 promoter luciferase reporter, 16 h; Potency, µM, for inactives: at the top dose activation, hits mostly activators; 0.02% of 420,000 active; also: series mostly up to about 76 µM; % of control where 0% means no effect; nearly all actives have a fitted effect of over 35% in size
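ERSR induction read as luciferase luminescence (Bright-Glo, 10 min at room temperature) in stably transfected human U87-MG glioma cells exposed to compounds for 16 h, using GRP78 as sensor.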
VDR inh = Inhibitors of the vitamin D receptor (VDR): qHTS; Vitamin D3 receptor (Homo sapiens), P11473; VDR-SRC2-3 peptide fluorescence polarization, 2 h; Potency, µM, for inactives: max response, negative = inhibition, hits mostly inhibitors; 0.93% of 400,000 active; AID 504847, 2011; also: % is scaled to controls: 0 for no effect and ±100 for the full control effect
Target sequence (P11473 whole entry, looked up): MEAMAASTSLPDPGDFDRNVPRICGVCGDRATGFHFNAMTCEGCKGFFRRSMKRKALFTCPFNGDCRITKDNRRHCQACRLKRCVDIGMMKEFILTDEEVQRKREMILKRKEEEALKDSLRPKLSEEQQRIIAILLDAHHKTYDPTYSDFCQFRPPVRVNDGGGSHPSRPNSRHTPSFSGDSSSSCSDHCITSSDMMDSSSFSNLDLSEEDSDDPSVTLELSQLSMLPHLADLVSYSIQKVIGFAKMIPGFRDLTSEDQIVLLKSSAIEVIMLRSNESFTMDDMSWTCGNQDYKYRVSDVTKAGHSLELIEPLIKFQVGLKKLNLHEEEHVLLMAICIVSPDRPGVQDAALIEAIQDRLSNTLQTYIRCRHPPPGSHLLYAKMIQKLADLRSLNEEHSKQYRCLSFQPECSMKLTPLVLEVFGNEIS
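Inhibition of the VDR/SRC2-3 peptide interaction is quantified by fluorescence polarization. Compounds (23 nl, pintool) incubate with the reagents for 2 hours at ambient room temperature.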
G9a block = qHTS Assay for Inhibitors of Histone Lysine Methyltransferase G9a. AID 504332, 2011. Potency, µM (doses to about 102 µM), for inactives: at the top dose activity, negative = inhibition, hits mostly inhibitors. G9a H3K9 monomethylation, AlphaScreen, 2 h. Histone-lysine N-methyltransferase EHMT2 (Homo sapiens), Q96KQ7. 8.8% of 350,000 active; also: % is scaled to controls: 0 for no effect and ±100 for the full control effect; nearly all actives have a fitted effect of over 75% in size
Target sequence (Q96KQ7 913-1193 limits assumed): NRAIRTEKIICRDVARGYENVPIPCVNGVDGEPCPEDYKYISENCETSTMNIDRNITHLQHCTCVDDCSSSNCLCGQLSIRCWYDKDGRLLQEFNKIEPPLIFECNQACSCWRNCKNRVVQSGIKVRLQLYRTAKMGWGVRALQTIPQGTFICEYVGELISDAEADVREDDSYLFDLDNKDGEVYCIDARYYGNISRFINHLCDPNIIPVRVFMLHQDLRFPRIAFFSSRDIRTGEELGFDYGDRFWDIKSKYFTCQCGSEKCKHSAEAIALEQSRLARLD
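AlphaScreen read-out: biotin-H3K9 peptide (500 nM) methylation by 20 nM enzyme with 20 uM SAM, 2 h at room temperature after 15 min compound preincubation; anti-monomethyl H3K9 antibody plus donor/acceptor beads, 10 min dark.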
Sfp inh = qHTS Assay for Inhibitors of Bacillus subtilis Sfp phosphopantetheinyl transferase (PPTase); Biochemical Sfp PPTase activity, qHTS; AID 1490, 2009; 4'-phosphopantetheinyl transferase ffp (Bacillus subtilis), Q9F4F7; 3.5% of 310,000 active; Potency, µM, for the others: largest response in the series, negative = inhibition, most hits filed as inhibitors;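 also: the enzyme is Sfp with the accession as filed and its product quenches rhodamine fluorescence; 0% = enzyme reaction without inhibitor and -100% = no enzyme wells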
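With Hepes-Na pH 7.6 buffer containing 10 mM MgCl2, Sfp (15 nM) modified BHQ-2-YbbR (12.5 uM) using rhodamine-CoA (5 uM). Two reads 30 minutes apart at 525/598 nm yielded each well's rate.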
12-LOX inh = Primary qHTS assay for inhibitors of human arachidonate 12S-lipoxygenase (ALOX12): Round 2; Polyunsaturated fatty acid lipoxygenase ALOX12 (Homo sapiens), P18054; purified 12hLO, xylenol orange hydroperoxide absorbance; Potency, µM (titrated, usually from 108 µM), inactives show at the highest dose activity change, negative = inhibition, actives largely listed as inhibitors; 1.1% of 580,000 active; AID 1671190, 2021; also: % is scaled to controls: 0 for no effect and ±100 for the full control effect
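Purified human 12hLO (150 nM final) in 25 mM Hepes, 0.01% Triton X-100, pH 7.0 was preincubated 15 min at room temperature with compound. Then 40 uM arachidonic acid was added, 30 min. Hydroperoxide was read by Fe-XO absorbance ratio 573/405 nm.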
* = called active by the depositor; u = inconclusive; x = not tested or not shown; ! = not confirmed by another sample; [ ] = dose if it differs, or a comment. Calls follow the shape of the dose curve; as a rule, active = well fitted curve in the direction sought with a large enough effect; inconclusive = small, poorly fitted or top-dose-only effect, or another doubt; inactive = no such curve, though single readings can be large; an effect the other way counts as inactive or inconclusive. Potency is read from the fitted curve at half-maximal effect.

SMILES	Glioma ERSR ind	VDR inh	G9a block	Sfp inh	12-LOX inh
CCCCCc1ccc(OCCOCCn2c[n+](C)c3ccccc32)c(CCCCC)c1	-13%	-4%	-10%	50µM*	x
CN(C)c1ccc(NC(=O)c2ccc([N+](=O)[O-])cc2Cl)cc1	-1%	-3%	2µM*	10%	-6%
CCC(C)NC(=O)NC(=O)CSc1nnc(-c2ccccc2F)n1C1CC1 (centres undefined)	-3%	-1%	35µM*	5%	-2%
Cc1cccc(N=c2c([N+](=O)[O-])nn(-c3ccc(Cl)cc3)n2O)c1	5%	-18%	28µM*	14%	-13%
O=C(O)c1cc(Cl)ccc1F	x	x	x	x	-4%
CN(C)c1ccc(O)c2c1CC1CC3[C@@H](N(C)C)C(=O)C(C(N)=O)=C(O)[C@]3(O)C(=O)C1=C2O (some centres undefined)	-2%	-4%	10µM*	-12%	u
CCCCCCn1nc(C(=O)OCc2ccccc2)c2ccccc2c1=O	x	x	x	x	45%
O=C(CN1C(=O)NC(c2ccccc2Cl)C2=C1COC2=O)Nc1ccc(F)c(Cl)c1 (centres undefined)	x	x	x	x	-1%
Fc1cccc(NC(=S)NCCCN2CCOCC2)c1	-7%	-20%	18%	12%	-4%
FC(F)(F)c1ccc(CN2CCNc3cc(Nc4cccnc4)ncc3C2)cc1	x	x	x	x	-18%[176 µM]
COc1cc(NC(=O)c2cccc(Cl)c2)c(OC)cc1NC(=O)CN1CCOCC1	-2%	-4%	45µM*	4%	-1%
O=C(Nc1cc(Cl)ccc1F)c1cccc2ccccc12	x	x	x	x	-8%
COCC(C)NC(=O)CCS(=O)(=O)c1nc(-c2ccc(OC)cc2)cc(C(F)(F)F)n1 (centres undefined)	-13%	79µM*	u	6%	163%
O=C(Nc1c(-c2ccccc2)nc2sccn12)c1cccc(S(=O)(=O)N2CCOCC2)c1	x	x	x	x	-2%
O=C(CN1CCN(CCN2C(=O)c3cccc4cccc(c34)C2=O)CC1)c1ccc(F)cc1	-7%	-4%	1.6µM*	-13%	-18%
CNC(=O)CSc1nnc(NC(=O)Nc2ccccc2)s1	-1%	-3%	16µM*	x	u
COC(=O)CC1C(=O)NCCN1C(=S)NC(=O)c1sc2ccccc2c1Cl (centres undefined)	5%	-5%	u	79µM*	u
Cc1nn(C(C)C(=O)N/N=C/c2ccc(N(C)C)cc2)c(C)c1[N+](=O)[O-] (centres undefined)	-4%	-4%	56µM*	-12%	109%
CCCNC(=O)CN1CCN(c2ncc(NC(=O)c3ccc(Cl)cc3)cc2C(=O)O)CC1	-3%	-7%	u	x	3%
COc1ccc(-n2c(-c3ccc(C)cc3)cc3c2CC(C)(C)CC3=O)cc1Cl	-3%	-11%	10µM*	x	-3%
Oc1ccc(C2CNCc3sccc32)cc1O (centres undefined)	-5%	13µM*!	3µM*	x	u
Cc1cc(C)cc(NC2=C(N)C(=O)c3ccccc3C2=O)c1	-2%	89µM*	1.6µM*	18%	x
CCOC(=O)c1ccc(NC(=S)Nc2ccc3[nH]c(=O)[nH]c3c2)cc1	0%	0%	x	40µM*	-29%
O=C(c1cc2c(s1)-c1ccccc1OC2)N1CCN(c2ccccc2)CC1	0%	-7%	1.1µM*!	-7%	u
NC(=O)c1nc(Nc2ccccc2)sc1NC(=O)c1c(F)cccc1F	-5%	4%	-2%[59 µM]	x	-14%
SMILES	Glioma ERSR ind	VDR inh	G9a block	Sfp inh	12-LOX inh
O=C(NCCCN1CCOCC1)c1onc(CSc2nc3ccccc3[nH]2)c1C(=O)NCCCN1CCOCC1	0%	3%	50µM*	3%	-7%
CCOc1ccc(S(=O)(=O)N2CCSC2c2ccc(OC)c(Br)c2)cc1 (centres undefined)	x	x	x	x	-25%
C=CCn1c(COc2cccc(C)c2)nnc1SCC(=O)NC(=O)NCc1ccco1	0%	-7%	u	25µM*	-10%[57.4 µM]
N/C(=N\OC(=O)c1ccccc1[N+](=O)[O-])c1ccccn1	-10%	0%	3.2µM*	-1%	5%
Cc1cccc(C)c1-n1nnnc1SCC(=O)c1ccc(Br)s1	x	x	x	x	-28%
CC(C)(C)n1cnc2cc(NCc3ccc(Br)cc3)ccc21	4%	u	50µM*	-14%	498%
O=C1CCN(C2CCN(Cc3ccccc3)CC2)CCCC(C(=O)NCc2ccccc2)CCN1 (centres undefined)	x	x	x	x	19%
COc1ccc(NC(=O)c2cc3c(OC)cc(OC)c(OC)c3[nH]2)cc1	x	x	x	x	8%
O=C(CSc1nnc(-c2ccco2)c(-c2ccco2)n1)Nc1ccccc1	-5%	u	-3%[2.33 µM]	8.9µM*	u
Nc1nc(CNC(c2ccccc2)c2ccccc2)nc(Nc2ccccc2)n1	x	x	x	x	2%
C=C(C)CSc1nc2c(c(=O)[nH]c(=O)n2C)n1CCCc1ccccc1	x	x	x	x	-12%
CC(C)c1ccccc1NC(=O)c1ccccc1NC(=O)C1CCCCC1	-5%	1%	0%[59 µM]	13%	-5%
Cc1ccc(CN2CCC(CNC(=O)c3c(C)oc4ncnc(N5CCOCC5)c34)C2)cc1 (centres undefined)	x	x	x	x	-17%
CC(C)c1ccc(C(=O)CSc2ncn[nH]2)cc1	7%	79µM*	32µM*	56µM*	u
Cc1cc2ccccc2c(=O)n1CC(=O)NCC(=O)N1CCN(c2ccccc2)CC1	-3%	11%	26%[59 µM]	50µM*	0%
Cc1ccc(C)c(Cn2nnc3c(=O)[nH]c(C4CCCN(C(=O)C5CCCCC5)C4)nc32)c1 (centres undefined)	-7%	-20%	-37%[12.7 µM]	50µM*	-12%
Cc1cc(C)nc(NNC(=O)CCNC(=O)c2ccccc2C)n1	x	x	x	x	-4%
CN(C)CCN(Cc1ccccc1)c1nccc(N(C)C)c1C#N	-5%	15%	4µM*	-14%	u
COc1ccc(-c2cc(C(F)(F)F)nc(-n3cc(Br)cn3)n2)cc1	-5%	1%	8%[12.7 µM]	22µM*	0%
Cc1c(Cl)cccc1NC(=O)CCN=C1NS(=O)(=O)c2ccccc21	x	x	x	x	36%
COc1ccc(/C(C)=N/NC(=S)NCc2ccco2)cc1	-3%	-3%	23%[59 µM]	-3%	40µM*
CNC(=O)c1cccc(NC(=O)C2CCCCC2)c1	x	x	x	x	10%
C/C(=N\Nc1ccc(F)cc1F)c1ccc(F)cc1	x	x	10%[0.501 µM]	3%	x
c1cc(-c2noc([C@@H]3Cc4nc[nH]c4CN3CC3CCCCC3)n2)ccn1	x	x	x	x	107%[176 µM]
CCN(CC)CCNC(=O)c1ccc(NC(=O)Cc2cccc3ccccc23)cc1	-2%	-1%	u	-9%	-27%
SMILES	Glioma ERSR ind	VDR inh	G9a block	Sfp inh	12-LOX inh
O=C(CC1C(=O)NCCN1C(=O)Nc1ccc(Cl)cc1)Nc1ccc(F)cc1 (centres undefined)	-5%	4%	-4%	18%	40µM*
CCN(CC)S(=O)(=O)c1cccc(C(=O)NCCCn2ccnc2)c1	-3%	3%	56µM*	10%	-6%
COCCn1c(=S)[nH]c2ccccc21	-1%	-6%	40µM*	-6%	-17%
O=c1c(S(=O)(=O)c2ccc(F)c(Cl)c2)c[nH]c2ccc(F)cc12	x	x	x	x	4%
O=C(NCCC1=CCCCC1)Nc1ccc2nsnc2c1	u	-2%	40µM*	10%	u
C=CCNc1nc(-c2ccc(NC(C)=O)cc2F)cs1	x	x	x	x	-30%
